# According to article PMC8384837, “Expanding the binding specificity for RNA recognition by a PUF domain”:
# Columns and labels:
# Assay in all cases: yeast three-hybrid, YBZ-1, SC-Leu-His + 0.5 mM 3-AT, 4 days
# Conditions in all cases: tags: N-Gal4 AD-HA kept; label: inside an RPR1-promoter hybrid RNA with tandem MS2 sites; ssRNA
# PUM1 PUF domain R3-GWP = PUM1 PUF domain R3-GWP (Homo sapiens, UniProt Q14671 828-1176, C935G;R936W;Q939P)
# Procedure, shortened: (§1)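 The interaction score is the logarithmic change in variant frequency from input to selection. It uses log2, with a pseudocount of 1 for absent variants, and frequencies came from PCR-amplified, Illumina-sequenced repeat regions. The libraries were Pumilio-1 PUF domains randomized at the three base-contacting residues per repeat, co-expressed with matching RNA elements in strain YBZ-1 (LexA–MS2 coat fusion, HIS3 reporter). Plating lasted four days on SC-Leu (input) or SC-Leu-His + 0.5 mM 3-AT (selection).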
# PUM1 PUF domain R3-ARI = PUM1 PUF domain R3-ARI (Homo sapiens, UniProt Q14671 828-1176, C935A;Q939I)
# Procedure, shortened: as §1
# PUM1 PUF domain R6-TWG = target: T1, PUM1 PUF domain R6-TWG (Homo sapiens, UniProt Q14671 828-1176, N1043T;Y1044W;Q1047G)
# T1 sequence: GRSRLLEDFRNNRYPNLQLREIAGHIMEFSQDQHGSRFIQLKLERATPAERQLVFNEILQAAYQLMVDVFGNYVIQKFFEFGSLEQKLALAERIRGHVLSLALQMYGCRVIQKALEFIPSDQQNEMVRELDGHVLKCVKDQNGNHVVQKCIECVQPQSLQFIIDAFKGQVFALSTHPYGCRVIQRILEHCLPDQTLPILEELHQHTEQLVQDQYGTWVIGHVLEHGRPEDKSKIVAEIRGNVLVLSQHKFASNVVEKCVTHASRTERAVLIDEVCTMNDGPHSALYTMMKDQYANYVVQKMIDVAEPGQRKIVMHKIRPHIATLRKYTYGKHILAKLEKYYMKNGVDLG
# Procedure, shortened: as §1
# PUM1 PUF domain R4-RIF = PUM1 PUF domain R4-RIF (Homo sapiens, UniProt Q14671 828-1176, N971R;H972I;Q975F)
# Procedure, shortened: as §1
# PUM1 PUF domain R4-DWA = PUM1 PUF domain R4-DWA (Homo sapiens, UniProt Q14671 828-1176, N971D;H972W;Q975A)
# Procedure, shortened: as §1
# PUM1 PUF domain R1-QRR = PUM1 PUF domain R1-QRR (Homo sapiens, UniProt Q14671 828-1176, S863Q;Q867R)
# Procedure, shortened: as §1
# PUM1 PUF domain R1-VKR = PUM1 PUF domain R1-VKR (Homo sapiens, UniProt Q14671 828-1176, S863V;R864K;Q867R)
# Procedure, shortened: as §1
# PUM1 PUF domain R1-RKV = PUM1 PUF domain R1-RKV (Homo sapiens, UniProt Q14671 828-1176, S863R;R864K;Q867V)
# Procedure, shortened: as §1
# PUM1 PUF domain R1-QIR = PUM1 PUF domain R1-QIR (Homo sapiens, UniProt Q14671 828-1176, S863Q;R864I;Q867R)
# Procedure, shortened: as §1
# PUM1 PUF domain R5-GKS = PUM1 PUF domain R5-GKS (Homo sapiens, UniProt Q14671 828-1176, C1007G;R1008K;Q1011S)
# Procedure, shortened: as §1
# PUM1 PUF domain R5-RQA = PUM1 PUF domain R5-RQA (Homo sapiens, UniProt Q14671 828-1176, C1007R;R1008Q;Q1011A)
# Procedure, shortened: as §1
# PUM1 PUF domain R7-EFS = PUM1 PUF domain R7-EFS (Homo sapiens, UniProt Q14671 828-1176, S1079E;N1080F;E1083S)
# Procedure, shortened: as §1
# PUM1 PUF domain R3-EWV = PUM1 PUF domain R3-EWV (Homo sapiens, UniProt Q14671 828-1176, C935E;R936W;Q939V)
# Procedure, shortened: as §1
# PUM1 PUF domain R3-YCG = PUM1 PUF domain R3-YCG (Homo sapiens, UniProt Q14671 828-1176, C935Y;R936C;Q939G)
# Procedure, shortened: as §1
# PUM1 PUF domain R3-AIE = PUM1 PUF domain R3-AIE (Homo sapiens, UniProt Q14671 828-1176, C935A;R936I;Q939E)
# Procedure, shortened: as §1
# PUM1 PUF domain R5-GGE = PUM1 PUF domain R5-GGE (Homo sapiens, UniProt Q14671 828-1176, C1007G;R1008G;Q1011E)
# Procedure, shortened: as §1
# PUM1 PUF domain R5-SED = PUM1 PUF domain R5-SED (Homo sapiens, UniProt Q14671 828-1176, C1007S;R1008E;Q1011D)
# Procedure, shortened: as §1
# PUM1 PUF domain R7-TVW = PUM1 PUF domain R7-TVW (Homo sapiens, UniProt Q14671 828-1176, S1079T;N1080V;E1083W)
# Procedure, shortened: as §1
# PUM1 PUF domain R3-RIY = PUM1 PUF domain R3-RIY (Homo sapiens, UniProt Q14671 828-1176, C935R;R936I;Q939Y)
# Procedure, shortened: as §1
# PUM1 PUF domain R8-RWF = PUM1 PUF domain R8-RWF (Homo sapiens, UniProt Q14671 828-1176, N1122R;Y1123W;Q1126F)
# Procedure, shortened: as §1
sequence,measurement,setting,value
GGCUAGAACUAGUGGAUCCCCCGGCGCCCGGCGGCUCGAGCCCGGGUAAGUGUAAAUAGUCUGCAUGCCGCCGGGCGCCAUGCCUGCAGGUCGACUCUAGAAAACAUG,binding signal,PUM1 PUF domain R3-GWP,6.69 log2 enrichment (interaction score)
same,binding signal,PUM1 PUF domain R3-ARI,4.45 log2 enrichment (interaction score)
same,binding signal,PUM1 PUF domain R6-TWG,3.96 log2 enrichment (interaction score)
same,binding signal,PUM1 PUF domain R4-RIF,5.22 log2 enrichment (interaction score)
same,binding signal,PUM1 PUF domain R4-DWA,5.39 log2 enrichment (interaction score)
GGCUAGAACUAGUGGAUCCCCCGGCGCCCGGCGGCUCGAGCCCGGGUAAGUGUACAUAGUCUGCAUGCCGCCGGGCGCCAUGCCUGCAGGUCGACUCUAGAAAACAUG,binding signal,PUM1 PUF domain R4-DWA,5.13 log2 enrichment (interaction score)
GGCUAGAACUAGUGGAUCCCCCGGCGCCCGGCGGCUCGAGCCCGGGUAAGUGUAAAUUGUCUGCAUGCCGCCGGGCGCCAUGCCUGCAGGUCGACUCUAGAAAACAUG,binding signal,PUM1 PUF domain R1-QRR,1.96 log2 enrichment (interaction score)
same,binding signal,PUM1 PUF domain R1-VKR,1.61 log2 enrichment (interaction score)
same,binding signal,PUM1 PUF domain R1-RKV,3.41 log2 enrichment (interaction score)
GGCUAGAACUAGUGGAUCCCCCGGCGCCCGGCGGCUCGAGCCCGGGUAAGUGUAAAUCGUCUGCAUGCCGCCGGGCGCCAUGCCUGCAGGUCGACUCUAGAAAACAUG,binding signal,PUM1 PUF domain R1-QRR,5.33 log2 enrichment (interaction score)
same,binding signal,PUM1 PUF domain R1-VKR,3.48 log2 enrichment (interaction score)
same,binding signal,PUM1 PUF domain R1-QIR,3.53 log2 enrichment (interaction score)
GGCUAGAACUAGUGGAUCCCCCGGCGCCCGGCGGCUCGAGCCCGGGUAAGUGUAAAUGGUCUGCAUGCCGCCGGGCGCCAUGCCUGCAGGUCGACUCUAGAAAACAUG,binding signal,PUM1 PUF domain R1-VKR,0.84 log2 enrichment (interaction score)
same,binding signal,PUM1 PUF domain R1-RKV,0.48 log2 enrichment (interaction score)
GGCUAGAACUAGUGGAUCCCCCGGCGCCCGGCGGCUCGAGCCCGGGUAAGUGUCAAUAGUCUGCAUGCCGCCGGGCGCCAUGCCUGCAGGUCGACUCUAGAAAACAUG,binding signal,PUM1 PUF domain R5-GKS,0.75 log2 enrichment (interaction score)
same,binding signal,PUM1 PUF domain R5-RQA,4.83 log2 enrichment (interaction score)
GGCUAGAACUAGUGGAUCCCCCGGCGCCCGGCGGCUCGAGCCCGGGUAAGUCUAAAUAGUCUGCAUGCCGCCGGGCGCCAUGCCUGCAGGUCGACUCUAGAAAACAUG,binding signal,PUM1 PUF domain R7-EFS,2.94 log2 enrichment (interaction score)
GGCUAGAACUAGUGGAUCCCCCGGCGCCCGGCGGCUCGAGCCCGGGUAAGUGUUAAUAGUCUGCAUGCCGCCGGGCGCCAUGCCUGCAGGUCGACUCUAGAAAACAUG,binding signal,PUM1 PUF domain R5-GKS,3.25 log2 enrichment (interaction score)
same,binding signal,PUM1 PUF domain R5-RQA,5.37 log2 enrichment (interaction score)
GGCUAGAACUAGUGGAUCCCCCGGCGCCCGGCGGCUCGAGCCCGGGUAAGUGUAAGUAGUCUGCAUGCCGCCGGGCGCCAUGCCUGCAGGUCGACUCUAGAAAACAUG,binding signal,PUM1 PUF domain R3-EWV,2.9 log2 enrichment (interaction score)
same,binding signal,PUM1 PUF domain R3-YCG,4.58 log2 enrichment (interaction score)
same,binding signal,PUM1 PUF domain R3-GWP,5.41 log2 enrichment (interaction score)
same,binding signal,PUM1 PUF domain R3-AIE,2.83 log2 enrichment (interaction score)
GGCUAGAACUAGUGGAUCCCCCGGCGCCCGGCGGCUCGAGCCCGGGUAAGUGUGAAUAGUCUGCAUGCCGCCGGGCGCCAUGCCUGCAGGUCGACUCUAGAAAACAUG,binding signal,PUM1 PUF domain R5-RQA,0.37 log2 enrichment (interaction score)
same,binding signal,PUM1 PUF domain R5-GGE,3.62 log2 enrichment (interaction score)
same,binding signal,PUM1 PUF domain R5-SED,5.49 log2 enrichment (interaction score)
GGCUAGAACUAGUGGAUCCCCCGGCGCCCGGCGGCUCGAGCCCGGGUAAGUUUAAAUAGUCUGCAUGCCGCCGGGCGCCAUGCCUGCAGGUCGACUCUAGAAAACAUG,binding signal,PUM1 PUF domain R7-TVW,3 log2 enrichment (interaction score)
GGCUAGAACUAGUGGAUCCCCCGGCGCCCGGCGGCUCGAGCCCGGGUAAGUGUAAUUAGUCUGCAUGCCGCCGGGCGCCAUGCCUGCAGGUCGACUCUAGAAAACAUG,binding signal,PUM1 PUF domain R3-EWV,2.82 log2 enrichment (interaction score)
same,binding signal,PUM1 PUF domain R3-GWP,4.22 log2 enrichment (interaction score)
same,binding signal,PUM1 PUF domain R3-ARI,2.15 log2 enrichment (interaction score)
same,binding signal,PUM1 PUF domain R3-RIY,2.12 log2 enrichment (interaction score)
GGCUAGAACUAGUGGAUCCCCCGGCGCCCGGCGGCUCGAGCCCGGGUAAGCGUAAAUAGUCUGCAUGCCGCCGGGCGCCAUGCCUGCAGGUCGACUCUAGAAAACAUG,binding signal,PUM1 PUF domain R8-RWF,5.22 log2 enrichment (interaction score)
